From ChEMBL document CHEMBL1961873, “Compounds: GSK PKIS; Assays: Nanosyn kinase panel” (2012)
Where “and” joins values, the source holds several entries; their conditions need not be identical. Equal entries are not always repeated.

Columns and labels:
[1] = biological target: T1, Ephrin type-B receptor 2 (Homo sapiens) (UniProt P29323); settings: at 1 µM
T1 sequence (whole entry): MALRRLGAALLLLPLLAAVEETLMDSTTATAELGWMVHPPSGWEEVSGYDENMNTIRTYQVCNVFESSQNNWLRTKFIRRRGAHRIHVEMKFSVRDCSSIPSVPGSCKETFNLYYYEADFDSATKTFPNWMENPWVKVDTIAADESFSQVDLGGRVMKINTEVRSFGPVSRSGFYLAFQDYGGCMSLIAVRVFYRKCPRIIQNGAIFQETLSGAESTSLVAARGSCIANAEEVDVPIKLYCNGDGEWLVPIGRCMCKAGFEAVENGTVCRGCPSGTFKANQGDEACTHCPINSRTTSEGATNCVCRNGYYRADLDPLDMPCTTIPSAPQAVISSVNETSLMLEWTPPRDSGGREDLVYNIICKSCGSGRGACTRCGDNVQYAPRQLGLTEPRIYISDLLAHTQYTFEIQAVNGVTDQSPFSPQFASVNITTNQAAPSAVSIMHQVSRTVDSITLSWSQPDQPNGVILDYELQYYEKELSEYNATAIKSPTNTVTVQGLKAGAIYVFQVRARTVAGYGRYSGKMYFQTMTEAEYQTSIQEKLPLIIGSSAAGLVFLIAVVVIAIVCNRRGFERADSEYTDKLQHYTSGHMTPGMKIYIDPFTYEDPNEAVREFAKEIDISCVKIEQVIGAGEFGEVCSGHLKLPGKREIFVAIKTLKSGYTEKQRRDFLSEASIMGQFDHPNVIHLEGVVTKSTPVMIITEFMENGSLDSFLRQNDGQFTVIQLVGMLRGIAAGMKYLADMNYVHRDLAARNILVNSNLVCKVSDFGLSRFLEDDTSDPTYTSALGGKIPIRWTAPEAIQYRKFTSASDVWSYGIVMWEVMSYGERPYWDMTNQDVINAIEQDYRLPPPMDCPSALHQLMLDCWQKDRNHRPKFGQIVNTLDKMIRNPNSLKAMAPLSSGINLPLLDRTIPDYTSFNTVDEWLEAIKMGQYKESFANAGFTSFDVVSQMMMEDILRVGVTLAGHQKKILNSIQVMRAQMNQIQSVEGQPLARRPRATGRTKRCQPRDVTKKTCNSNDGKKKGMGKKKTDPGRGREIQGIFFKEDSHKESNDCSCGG

[2] = biological target: T2, Ephrin type-B receptor 3 (Homo sapiens) (UniProt P54753); settings: at 0.1 µM
T2 sequence (whole entry): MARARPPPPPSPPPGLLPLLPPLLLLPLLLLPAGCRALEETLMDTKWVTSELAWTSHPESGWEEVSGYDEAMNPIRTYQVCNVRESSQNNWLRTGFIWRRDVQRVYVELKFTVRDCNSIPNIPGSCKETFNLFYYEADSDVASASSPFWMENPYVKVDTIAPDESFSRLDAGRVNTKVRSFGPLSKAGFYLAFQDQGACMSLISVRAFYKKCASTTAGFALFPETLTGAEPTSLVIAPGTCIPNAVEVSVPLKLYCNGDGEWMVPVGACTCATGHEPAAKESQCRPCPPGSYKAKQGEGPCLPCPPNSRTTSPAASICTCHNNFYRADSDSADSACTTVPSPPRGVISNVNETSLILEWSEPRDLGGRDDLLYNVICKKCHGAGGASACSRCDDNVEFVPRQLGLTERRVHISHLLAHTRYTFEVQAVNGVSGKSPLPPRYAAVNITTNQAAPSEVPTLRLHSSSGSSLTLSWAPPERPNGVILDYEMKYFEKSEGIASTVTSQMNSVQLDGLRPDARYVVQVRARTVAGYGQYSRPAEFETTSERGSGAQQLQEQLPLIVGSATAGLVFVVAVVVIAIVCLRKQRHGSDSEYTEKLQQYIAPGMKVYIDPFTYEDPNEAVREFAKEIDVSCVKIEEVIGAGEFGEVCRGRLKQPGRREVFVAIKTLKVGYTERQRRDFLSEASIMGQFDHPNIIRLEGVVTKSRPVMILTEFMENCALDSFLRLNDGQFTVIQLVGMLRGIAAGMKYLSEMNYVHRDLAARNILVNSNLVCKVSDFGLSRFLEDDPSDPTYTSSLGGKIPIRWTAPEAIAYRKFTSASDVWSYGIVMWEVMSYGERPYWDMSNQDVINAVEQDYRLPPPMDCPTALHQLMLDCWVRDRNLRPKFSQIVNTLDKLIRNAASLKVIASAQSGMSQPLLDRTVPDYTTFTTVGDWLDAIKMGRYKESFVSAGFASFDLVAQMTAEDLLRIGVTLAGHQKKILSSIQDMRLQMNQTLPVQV

[3] = biological target: T2, Ephrin type-B receptor 3 (Homo sapiens); settings: at 1 µM
[4] = biological target: T3, Ephrin type-B receptor 4 (Homo sapiens) (UniProt P54760); settings: at 0.1 µM
T3 sequence (whole entry): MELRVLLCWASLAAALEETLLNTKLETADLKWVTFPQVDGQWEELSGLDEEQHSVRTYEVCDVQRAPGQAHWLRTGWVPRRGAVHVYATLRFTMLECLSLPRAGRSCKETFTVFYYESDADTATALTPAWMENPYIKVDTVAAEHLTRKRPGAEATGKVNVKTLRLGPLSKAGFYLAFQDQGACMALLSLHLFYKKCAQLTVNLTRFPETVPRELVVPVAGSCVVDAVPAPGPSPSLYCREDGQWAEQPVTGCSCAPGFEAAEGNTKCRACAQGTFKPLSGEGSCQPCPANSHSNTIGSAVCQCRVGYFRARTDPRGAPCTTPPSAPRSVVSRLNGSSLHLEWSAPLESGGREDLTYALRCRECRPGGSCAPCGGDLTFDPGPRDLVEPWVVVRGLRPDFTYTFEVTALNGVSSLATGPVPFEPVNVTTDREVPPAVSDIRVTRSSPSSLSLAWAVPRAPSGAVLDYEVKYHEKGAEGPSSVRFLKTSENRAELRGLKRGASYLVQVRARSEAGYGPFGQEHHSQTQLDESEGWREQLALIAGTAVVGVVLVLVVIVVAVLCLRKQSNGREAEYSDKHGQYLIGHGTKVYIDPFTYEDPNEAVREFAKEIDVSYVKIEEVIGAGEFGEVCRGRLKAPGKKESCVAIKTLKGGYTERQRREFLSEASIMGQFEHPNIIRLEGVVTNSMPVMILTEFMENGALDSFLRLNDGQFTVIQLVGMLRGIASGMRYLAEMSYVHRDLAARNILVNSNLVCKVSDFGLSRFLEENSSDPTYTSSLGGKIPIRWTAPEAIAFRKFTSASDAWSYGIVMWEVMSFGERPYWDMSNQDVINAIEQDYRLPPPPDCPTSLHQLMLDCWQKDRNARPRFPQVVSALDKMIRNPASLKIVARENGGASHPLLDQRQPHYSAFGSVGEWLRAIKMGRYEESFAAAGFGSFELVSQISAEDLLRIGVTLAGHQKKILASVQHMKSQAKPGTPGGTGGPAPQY

[5] = biological target: T3, Ephrin type-B receptor 4 (Homo sapiens); settings: at 1 µM
[6] = biological target: Receptor tyrosine-protein kinase erbB-2 (Homo sapiens) (UniProt P04626); settings: at 0.1 µM
[7] = biological target: Receptor tyrosine-protein kinase erbB-2 (Homo sapiens) (UniProt P04626); settings: at 1 µM
[8] = biological target: Receptor tyrosine-protein kinase erbB-4 (Homo sapiens) (UniProt Q15303); settings: at 0.1 µM
[9] = biological target: Receptor tyrosine-protein kinase erbB-4 (Homo sapiens) (UniProt Q15303); settings: at 1 µM
[10] = biological target: Tyrosine-protein kinase Fer (Homo sapiens) (UniProt P16591); settings: at 0.1 µM
[11] = biological target: Tyrosine-protein kinase Fer (Homo sapiens) (UniProt P16591); settings: at 1 µM
[12] = biological target: Tyrosine-protein kinase Fes/Fps (Homo sapiens) (UniProt P07332); settings: at 0.1 µM
[13] = biological target: Tyrosine-protein kinase Fes/Fps (Homo sapiens) (UniProt P07332); settings: at 1 µM
[14] = biological target: Fibroblast growth factor receptor 1 (Homo sapiens) (UniProt P11362); settings: at 0.1 µM
[15] = biological target: Fibroblast growth factor receptor 1 (Homo sapiens) (UniProt P11362); settings: at 1 µM
[16] = biological target: Fibroblast growth factor receptor 2 (Homo sapiens) (UniProt P21802); settings: at 0.1 µM
[17] = biological target: Fibroblast growth factor receptor 2 (Homo sapiens) (UniProt P21802); settings: at 1 µM
[18] = biological target: Fibroblast growth factor receptor 3 (Homo sapiens) (UniProt P22607); settings: at 0.1 µM
[19] = biological target: Fibroblast growth factor receptor 3 (Homo sapiens) (UniProt P22607); settings: at 1 µM
[20] = biological target: Fibroblast growth factor receptor 4 (Homo sapiens) (UniProt P22455); settings: at 0.1 µM;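 also: values are mean percent inhibition of FGFR4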
Fibroblast growth factor receptor 4 (Homo sapiens), sequence (P22455 22-802 limits assumed): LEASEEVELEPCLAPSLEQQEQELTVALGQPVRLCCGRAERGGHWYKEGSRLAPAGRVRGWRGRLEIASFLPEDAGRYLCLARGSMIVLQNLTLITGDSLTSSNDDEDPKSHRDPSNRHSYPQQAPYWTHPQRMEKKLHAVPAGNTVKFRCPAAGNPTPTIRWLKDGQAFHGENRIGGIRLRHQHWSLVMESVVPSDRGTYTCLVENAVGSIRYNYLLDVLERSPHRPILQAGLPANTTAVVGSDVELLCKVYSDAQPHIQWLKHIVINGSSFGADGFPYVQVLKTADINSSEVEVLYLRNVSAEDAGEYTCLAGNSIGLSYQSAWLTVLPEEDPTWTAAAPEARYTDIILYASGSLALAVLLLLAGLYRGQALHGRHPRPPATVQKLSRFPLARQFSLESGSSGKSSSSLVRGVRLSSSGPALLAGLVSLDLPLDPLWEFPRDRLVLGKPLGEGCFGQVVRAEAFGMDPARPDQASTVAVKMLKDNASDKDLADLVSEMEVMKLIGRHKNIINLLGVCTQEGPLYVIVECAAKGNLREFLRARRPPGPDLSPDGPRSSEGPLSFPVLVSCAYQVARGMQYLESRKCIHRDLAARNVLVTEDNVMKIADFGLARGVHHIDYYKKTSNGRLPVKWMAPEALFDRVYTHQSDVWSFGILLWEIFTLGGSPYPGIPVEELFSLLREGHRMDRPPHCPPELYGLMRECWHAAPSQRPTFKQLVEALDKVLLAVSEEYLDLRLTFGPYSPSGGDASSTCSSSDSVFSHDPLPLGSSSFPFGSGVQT

Fibroblast growth factor receptor 2 (Homo sapiens), sequence (P21802 22-821 limits assumed): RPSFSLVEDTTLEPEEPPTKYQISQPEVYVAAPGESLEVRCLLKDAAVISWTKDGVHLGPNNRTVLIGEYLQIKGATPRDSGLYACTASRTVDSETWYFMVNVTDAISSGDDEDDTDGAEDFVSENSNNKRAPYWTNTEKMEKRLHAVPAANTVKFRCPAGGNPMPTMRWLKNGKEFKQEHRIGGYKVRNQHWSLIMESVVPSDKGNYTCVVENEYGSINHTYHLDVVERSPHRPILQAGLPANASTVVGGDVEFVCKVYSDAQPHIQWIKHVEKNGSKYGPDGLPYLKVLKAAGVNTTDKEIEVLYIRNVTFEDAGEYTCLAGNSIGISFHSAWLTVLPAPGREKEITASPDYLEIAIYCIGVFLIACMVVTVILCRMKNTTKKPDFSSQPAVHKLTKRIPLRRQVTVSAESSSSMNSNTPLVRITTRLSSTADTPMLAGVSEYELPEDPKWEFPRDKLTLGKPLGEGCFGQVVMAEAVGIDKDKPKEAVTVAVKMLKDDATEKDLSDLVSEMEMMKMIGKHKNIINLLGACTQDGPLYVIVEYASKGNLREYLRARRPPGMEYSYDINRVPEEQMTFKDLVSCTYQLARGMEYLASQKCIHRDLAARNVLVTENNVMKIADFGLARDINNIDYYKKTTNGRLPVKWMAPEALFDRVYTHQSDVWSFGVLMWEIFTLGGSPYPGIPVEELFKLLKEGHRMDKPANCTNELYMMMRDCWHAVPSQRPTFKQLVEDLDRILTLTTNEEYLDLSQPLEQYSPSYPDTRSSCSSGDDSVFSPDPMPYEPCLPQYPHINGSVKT
Receptor tyrosine-protein kinase erbB-2 (Homo sapiens), sequence (P04626 whole entry): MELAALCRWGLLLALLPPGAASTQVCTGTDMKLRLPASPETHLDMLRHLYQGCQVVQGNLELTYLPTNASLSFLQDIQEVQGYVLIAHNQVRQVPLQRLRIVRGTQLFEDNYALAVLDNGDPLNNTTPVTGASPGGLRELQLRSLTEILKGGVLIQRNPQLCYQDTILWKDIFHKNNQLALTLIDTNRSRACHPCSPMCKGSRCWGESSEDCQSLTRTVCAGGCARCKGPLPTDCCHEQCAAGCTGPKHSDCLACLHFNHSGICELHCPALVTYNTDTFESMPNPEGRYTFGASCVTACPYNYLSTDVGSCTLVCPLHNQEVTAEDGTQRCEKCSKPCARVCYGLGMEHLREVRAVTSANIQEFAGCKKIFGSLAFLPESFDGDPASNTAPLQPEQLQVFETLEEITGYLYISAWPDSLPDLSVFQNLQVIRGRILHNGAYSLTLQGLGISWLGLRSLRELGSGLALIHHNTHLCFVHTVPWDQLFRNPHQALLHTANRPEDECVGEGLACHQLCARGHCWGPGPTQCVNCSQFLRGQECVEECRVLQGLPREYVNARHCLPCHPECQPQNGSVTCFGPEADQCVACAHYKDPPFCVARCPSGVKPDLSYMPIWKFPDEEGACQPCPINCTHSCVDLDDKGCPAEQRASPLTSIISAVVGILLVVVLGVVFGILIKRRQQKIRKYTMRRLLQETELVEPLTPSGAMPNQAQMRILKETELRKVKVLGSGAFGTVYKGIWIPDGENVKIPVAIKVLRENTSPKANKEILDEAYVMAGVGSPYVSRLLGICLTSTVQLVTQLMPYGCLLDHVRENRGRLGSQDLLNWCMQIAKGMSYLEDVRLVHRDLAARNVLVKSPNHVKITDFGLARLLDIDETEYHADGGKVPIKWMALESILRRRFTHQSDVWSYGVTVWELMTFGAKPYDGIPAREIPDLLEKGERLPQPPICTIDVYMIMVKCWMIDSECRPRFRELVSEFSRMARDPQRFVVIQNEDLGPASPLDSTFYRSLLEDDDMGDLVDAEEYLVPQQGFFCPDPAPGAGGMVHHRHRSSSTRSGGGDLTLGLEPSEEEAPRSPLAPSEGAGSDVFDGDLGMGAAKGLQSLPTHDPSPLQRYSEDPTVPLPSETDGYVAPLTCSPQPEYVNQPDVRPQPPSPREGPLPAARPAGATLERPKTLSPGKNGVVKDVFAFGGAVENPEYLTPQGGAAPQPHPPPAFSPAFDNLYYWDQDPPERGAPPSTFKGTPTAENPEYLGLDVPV
Fibroblast growth factor receptor 3 (Homo sapiens), sequence (P22607 23-806 limits assumed): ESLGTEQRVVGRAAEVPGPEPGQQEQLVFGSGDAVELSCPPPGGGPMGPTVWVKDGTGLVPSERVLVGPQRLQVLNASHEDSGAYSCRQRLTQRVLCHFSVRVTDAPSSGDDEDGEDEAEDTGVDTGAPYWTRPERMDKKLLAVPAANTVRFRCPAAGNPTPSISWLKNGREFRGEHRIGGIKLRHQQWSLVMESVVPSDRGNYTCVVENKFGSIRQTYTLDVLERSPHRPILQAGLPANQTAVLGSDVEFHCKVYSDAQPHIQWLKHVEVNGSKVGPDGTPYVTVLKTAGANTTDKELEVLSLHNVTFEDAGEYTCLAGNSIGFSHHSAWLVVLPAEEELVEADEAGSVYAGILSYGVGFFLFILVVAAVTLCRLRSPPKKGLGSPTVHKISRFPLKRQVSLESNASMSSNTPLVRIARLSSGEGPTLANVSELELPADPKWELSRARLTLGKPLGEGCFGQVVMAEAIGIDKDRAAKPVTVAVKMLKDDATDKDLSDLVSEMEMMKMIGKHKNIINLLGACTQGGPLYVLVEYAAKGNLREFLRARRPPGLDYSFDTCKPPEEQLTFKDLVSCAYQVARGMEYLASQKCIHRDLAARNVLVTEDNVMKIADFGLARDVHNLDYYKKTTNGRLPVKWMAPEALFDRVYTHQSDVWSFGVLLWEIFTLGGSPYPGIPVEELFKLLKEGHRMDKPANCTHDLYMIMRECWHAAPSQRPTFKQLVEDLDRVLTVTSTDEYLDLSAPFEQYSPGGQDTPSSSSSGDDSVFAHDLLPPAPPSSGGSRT
Receptor tyrosine-protein kinase erbB-4 (Homo sapiens), sequence (Q15303 whole entry): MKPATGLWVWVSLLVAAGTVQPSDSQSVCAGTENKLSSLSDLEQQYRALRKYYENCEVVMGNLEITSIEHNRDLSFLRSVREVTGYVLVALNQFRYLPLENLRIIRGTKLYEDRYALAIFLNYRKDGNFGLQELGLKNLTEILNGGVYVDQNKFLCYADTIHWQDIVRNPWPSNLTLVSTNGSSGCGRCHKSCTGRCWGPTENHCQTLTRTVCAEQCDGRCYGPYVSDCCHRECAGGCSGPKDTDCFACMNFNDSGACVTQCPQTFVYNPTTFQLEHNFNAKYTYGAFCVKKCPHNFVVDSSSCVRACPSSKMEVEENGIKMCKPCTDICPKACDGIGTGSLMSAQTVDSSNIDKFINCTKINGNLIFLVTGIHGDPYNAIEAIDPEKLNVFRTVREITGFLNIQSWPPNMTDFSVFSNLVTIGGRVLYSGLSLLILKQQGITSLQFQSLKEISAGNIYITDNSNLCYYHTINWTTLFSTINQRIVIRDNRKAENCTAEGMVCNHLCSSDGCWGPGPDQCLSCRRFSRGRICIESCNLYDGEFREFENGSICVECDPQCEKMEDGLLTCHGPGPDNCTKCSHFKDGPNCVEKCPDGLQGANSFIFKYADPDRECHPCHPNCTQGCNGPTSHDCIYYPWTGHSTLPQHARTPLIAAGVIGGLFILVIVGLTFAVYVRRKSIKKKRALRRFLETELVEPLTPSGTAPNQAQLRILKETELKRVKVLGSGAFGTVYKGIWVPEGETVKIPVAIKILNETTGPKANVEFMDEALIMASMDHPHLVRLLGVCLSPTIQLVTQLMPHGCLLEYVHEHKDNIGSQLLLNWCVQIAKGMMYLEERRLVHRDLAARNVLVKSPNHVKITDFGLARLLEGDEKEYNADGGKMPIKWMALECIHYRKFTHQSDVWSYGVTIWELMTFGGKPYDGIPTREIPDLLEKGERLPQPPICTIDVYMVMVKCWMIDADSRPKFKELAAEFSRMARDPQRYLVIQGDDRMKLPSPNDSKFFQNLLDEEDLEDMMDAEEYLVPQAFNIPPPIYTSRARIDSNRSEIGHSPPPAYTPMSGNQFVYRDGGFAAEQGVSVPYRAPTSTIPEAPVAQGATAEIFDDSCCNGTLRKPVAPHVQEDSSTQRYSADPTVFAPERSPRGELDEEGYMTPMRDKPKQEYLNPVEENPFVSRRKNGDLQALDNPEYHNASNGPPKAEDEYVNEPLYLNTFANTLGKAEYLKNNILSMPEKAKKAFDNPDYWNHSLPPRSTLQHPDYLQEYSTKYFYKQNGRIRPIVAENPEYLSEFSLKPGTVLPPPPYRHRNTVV

Compound	inhibition [1]	inhibition [2]	inhibition [3]	inhibition [4]	inhibition [5]	inhibition [6]	inhibition [7]	inhibition [8]	inhibition [9]	inhibition [10]	inhibition [11]	inhibition [12]	inhibition [13]	inhibition [14]	inhibition [15]	inhibition [16]	inhibition [17]	inhibition [18]	inhibition [19]	inhibition [20] [%]
Cc1ccc(-c2cc3c(NC(=O)C4CC4)ncnc3o2)cc1	36.6%	5.13%	1.62%	3.05%	12.9%	0.91%	-0.45%	9.66%	11.1%	8.51%	6.82%	4.78%	7.73%	7.46%	5.81%	6.04%	10.7%	5.42%	5.53%	1.15
COc1cccc(Nc2nccc(-c3cnn4ncccc34)n2)c1	36%	1.65%	-3.88%	2.75%	16.1%	-0.16%	1.64%	8.21%	3.05%	9.45%	48%	8.87%	50.3%	-2.04%	4.55%	1.68%	16.6%	0.93%	10.9%	1.56
CN1CCC(C(=O)Nc2n[nH]c3nc(-c4ccc(O)cc4)c(Br)cc23)CC1	8.11% and 8.66%	1.14% and 1.43%	1.83% and 4.59%	-1.77% and 1.07%	-1.46% and 4.54%	6.86% and 3.66%	7.03% and 4.93%	6.26% and 5.04%	8.49% and 8.92%	4.47% and -1.58%	5.19% and 5.02%	2.73% and 2.03%	2.01% and 1.81%	-1.64% and 2.05%	-0.75% and 5.39%	-0.3% and 14.5%	2.81% and 5.43%	1.48% and 6.04%	1.79% and 4.41%	6.09
COc1cc(N2CCN(C(C)C)CC2)ccc1Nc1nc(Nc2cccc(F)c2C(=O)O)c2cc[nH]c2n1	12.6%	3.69%	6.24%	2.82%	2.84%	3.72%	5.93%	11.7%	11.2%	32.5%	75.6%	18.5%	63.7%	2.19%	6.27%	7.3%	9.34%	4.65%	8.48%	-2.62
COC(=O)Nc1nc2cc(Oc3ccc(NC(=O)Nc4ccccc4)cc3)ccc2[nH]1	4.12%	3.87%	1.72%	0.78%	0.42%	3.5%	3.12%	7.18%	7.92%	2.73%	3.19%	1.46%	1.32%	-5.22%	1.47%	1.69%	4.03%	5.75%	3.54%	0.83
NC(=O)c1ccc2c(-c3ccnc(NCCCO)n3)c(-c3ccc(F)cc3)nn2c1	40.3%	4.52%	4.65%	4.6%	11.4%	2.1%	3.13%	16.8%	39%	6.31%	6.71%	3%	5.19%	8.04%	8.15%	4.29%	9.62%	5.45%	7.13%	0.14
COc1cc(N2CCN(C(C)C)CC2)ccc1Nc1nc(Nc2cccc3ncccc23)c2cc[nH]c2n1	2.09%	1.16%	0.4%	0.17%	0.88%	-0.99%	2.24%	-0.3%	5.51%	7.7%	44.4%	0.44%	10%	-4.53%	-4.83%	-2.09%	1.97%	0.3%	0.87%	0.6
